Screening results from PubChem BioAssay.
The list is not random: actives were taken first. Their share in the collection is about 2.8%.
CDK5 inh: CDK5/p35 (human) kinase inhibition. Q00535+Q15078. Recombinant CDK5/p35, ADP-Glo luminescence, 60 min. inhibition, % at 10 µM. 0.01% of 330,000 active. AID 488839;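 active means highest replicate inhibition of at least 50% and at least 75% of replicates reaching 50%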
PglD DTNB: inhibitors of Campylobacter jejuni PglD acetyltransferase; purified PglD enzyme, DTNB colorimetric CoA detection; inhibition, % at 12.5 µM; 0.098% of 360,000 active; AID 602405; in the data active means inhibition above about 16%, passing the limit was not always enough
PvdQ inh: blocks Pseudomonas aeruginosa PvdQ acylase activity. purified PvdQ acylase, fluorescence plate reader. 0.063% of 340,000 active. inhibition, % at 10 µM. AID 488965; in the data active means inhibition above about 30%, passing the limit was not always enough
SIRT5 inh: blocks human SIRT5 desuccinylation of peptide; Purified SirT5, succinyl-peptide AMC, trypsin-coupled fluorescence; inhibition, % at 15 µM; 1.1% of 330,000 active; AID 652115; in the data active means inhibition above about 15%
Target sequence (Q9NXA8 whole entry, looked up): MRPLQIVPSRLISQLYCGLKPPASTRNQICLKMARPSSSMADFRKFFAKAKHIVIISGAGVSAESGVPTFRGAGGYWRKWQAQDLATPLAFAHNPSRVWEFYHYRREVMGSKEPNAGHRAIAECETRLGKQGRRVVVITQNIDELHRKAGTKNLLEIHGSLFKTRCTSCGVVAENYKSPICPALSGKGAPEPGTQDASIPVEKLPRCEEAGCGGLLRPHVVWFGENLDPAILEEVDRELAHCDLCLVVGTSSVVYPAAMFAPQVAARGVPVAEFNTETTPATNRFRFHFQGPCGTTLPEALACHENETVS
FGF22 binding: binders of recombinant human FGF22 by thermal shift; SYPRO orange fluorescence; percent of sucrose octasulfate shift, DMSO zero; activity (Tm shift, normalised), % at 9.99 µM; 1.5% of 340,000 active;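 active means mean Tm shift, scaled 0 neutral to 100 positive control, at about 1.3% or above, every replicate too, limit read from the data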
Target sequence (Q9HCT0 whole entry, looked up): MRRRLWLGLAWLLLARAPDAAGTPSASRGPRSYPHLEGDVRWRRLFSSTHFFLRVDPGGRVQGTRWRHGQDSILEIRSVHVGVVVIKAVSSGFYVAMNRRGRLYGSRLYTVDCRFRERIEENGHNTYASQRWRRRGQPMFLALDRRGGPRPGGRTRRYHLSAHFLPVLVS
dFosB activator: activators of mouse delta FosB homodimer; P13346; purified delta FosB, TAMRA-CDK5 oligo fluorescence polarization; percent of positive-control signal above neutral wells; activation, % at 25 µM; 0.99% of 340,000 active;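 active means mean activation above about 17%, with every replicate also reaching it, limit read from the data, passing the limit was not always enough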
Each line names hits and unclear results; the compound was inactive in the other large screens; ! = not active in a repeat.

Cc1ccc(C(=O)Cc2ccccc2)cc1	FGF22 binding 44 (no result: PglD DTNB, SIRT5 inh)
COc1ccc(C(=O)OCC(=O)N(Cc2ccccc2)Cc2ccccc2)c(O)c1	FGF22 binding 43.1 (no result: CDK5 inh, PvdQ inh, SIRT5 inh, dFosB activator)
CCCNC(=O)[C@@H]1[C@@H](CO)[C@@H]2Cn3c(ccc(-c4cccc(OC)c4)c3=O)[C@H]1N2CCC	none (no result: CDK5 inh, PvdQ inh, dFosB activator)
C/C=C/c1ccc([C@H]2[C@@H](CO)N3CCCCN(S(=O)(=O)c4cccc(C)c4)C[C@@H]23)cc1	none (no result: CDK5 inh, PvdQ inh, dFosB activator)
O=C(OCC(=O)c1ccc(Cl)cc1Cl)c1ccc2c(c1)C(=O)N(c1cccc3ncccc13)C2=O	none (no result: SIRT5 inh, FGF22 binding)
Cc1c(C)n(Cc2ccc(F)cc2)c2ccc(C(=O)N3CCN(c4ccccn4)CC3)cc12	dFosB activator 27
COc1cc(NC(=O)COn2nnc3ccc(S(C)(=O)=O)cc32)cc(OC)c1	FGF22 binding 43
CC(C)C#Cc1ccc([C@H]2[C@H](CO)N3C(=O)CN(C(=O)c4ccc5c(c4)OCO5)C[C@@H]23)cc1	none (no result: CDK5 inh, PglD DTNB, PvdQ inh, FGF22 binding, dFosB activator)
Cc1onc(-c2ccccc2)c1C(=O)c1c[nH]c(C(=O)NCc2ccccn2)c1	SIRT5 inh 19
Fc1ccc(/C=N/Nc2ccccn2)cc1	FGF22 binding 44 (no result: PglD DTNB)
CCNC(=O)CC1C(=O)N(c2ccc(OC)cc2)C(=O)N1Cc1ccc(OC)cc1 (stereo not drawn)	none (no result: SIRT5 inh, FGF22 binding)
C[C@@H]1CCCCO[C@H](CN(C)S(=O)(=O)c2ccc(F)cc2)[C@H](C)CN([C@H](C)CO)C(=O)c2cc(NS(=O)(=O)c3ccc(Cl)cc3)ccc2O1	none (no result: CDK5 inh, PvdQ inh, FGF22 binding, dFosB activator)
Clc1ccc(SCc2cn3ccccc3n2)cc1	SIRT5 inh 58 (no result: PglD DTNB)
CC(=O)N(C)C[C@H]1[C@@H](c2ccc(-c3cccnc3)cc2)[C@@H](CO)N1C(=O)C1CC1	none (no result: CDK5 inh, PglD DTNB, PvdQ inh, FGF22 binding, dFosB activator)
O=C(c1ccco1)N1CCN(Cc2cc(=O)c(OCc3ccccc3F)co2)CC1	FGF22 binding 65.6 (no result: PglD DTNB)
CC1(C)CC(=O)c2cnc3c(C#N)cnn3c2C1	FGF22 binding 44 (no result: PglD DTNB)
COc1ccc(CN2CCN(CC=C(C)C)C(CCO)C2)cc1Cn1cccn1 (stereo not drawn)	FGF22 binding 44 (no result: PglD DTNB)
O=C(Oc1ccc(/C=N/NC(=O)c2ccccc2F)cc1)c1ccccc1	dFosB activator 17
Cc1ccc(-n2cccc2/C=C2/C(=N)N3C(=NC2=O)SN=C3S(C)(=O)=O)cc1Cl	none (no result: SIRT5 inh, FGF22 binding)
Cc1ccc(S(=O)(=O)N(C)C[C@H]2OCCCC[C@@H](C)Oc3ccc(NS(=O)(=O)c4ccccc4)cc3C(=O)N([C@H](C)CO)C[C@H]2C)cc1	SIRT5 inh 19 (no result: CDK5 inh, PvdQ inh, dFosB activator)
C[C@H](CO)N1C[C@H](C)[C@@H](CN(C)CC2CC2)Oc2ccc(NS(=O)(=O)c3ccc(F)cc3)cc2CC1=O	none (no result: CDK5 inh, PvdQ inh, dFosB activator)
C[C@H]1CN([C@@H](C)CO)C(=O)Cc2cc(NS(=O)(=O)c3ccc(Cl)cc3)ccc2O[C@@H]1CN(C)Cc1ccc(Oc2ccccc2)cc1	SIRT5 inh 17 (no result: CDK5 inh, PvdQ inh, dFosB activator)
Cc1cc(C)n2nc(SC(C)C(=O)N3CC(C)OC(C)C3)nc2n1 (stereo not drawn)	FGF22 binding 43.1 (no result: SIRT5 inh)
Oc1c(Br)cc(Br)cc1C=NCc1ccc(F)cc1	FGF22 binding 43.4 (no result: PglD DTNB)
Cc1nn(CC2CC2)c(=O)n1-c1ccc(Oc2ccccc2)cc1	FGF22 binding 43.2 (no result: PglD DTNB)
C[C@@H]1CN([C@@H](C)CO)S(=O)(=O)c2ccc(/C=C/c3ccccc3)cc2O[C@@H]1CN(C)C(=O)c1ccc2c(c1)OCO2	SIRT5 inh 23.8 (no result: CDK5 inh, PvdQ inh, FGF22 binding, dFosB activator)
C[C@@H]1CN([C@H](C)CO)C(=O)c2cc(NS(=O)(=O)c3cn(C)cn3)ccc2O[C@H]1CN(C)C(=O)Nc1ccccc1	SIRT5 inh 23.1!
Cc1cc(C)cc(S(=O)(=O)c2cnc3ccccc3n2)c1	FGF22 binding 43.1 (no result: PglD DTNB)
O=C(C[C@@H]1C=C[C@H](NC(=O)Nc2ccc3c(c2)OCO3)[C@H](CO)O1)NCc1ccc(Cl)cc1	none (no result: CDK5 inh, PvdQ inh, dFosB activator)
O=C(NCc1ccc(F)cc1)c1cccnc1C(=O)O	SIRT5 inh 23.3
CC(C(=O)Nc1ccccc1C(=O)O)n1c(C(F)(F)F)nc2ccccc21 (stereo not drawn)	FGF22 binding 43 (no result: PglD DTNB)
Cc1ccc2nc(-c3ccc4c(c3)OCCO4)cn2c1	PvdQ inh 91
C[C@@H]1CN([C@H](C)CO)C(=O)c2cc(NC(=O)Nc3ccc(C(F)(F)F)cc3)ccc2O[C@@H]1CN(C)C(=O)Nc1ccc2c(c1)OCO2	SIRT5 inh 15 (no result: CDK5 inh, PvdQ inh, dFosB activator)
C[C@@H]1CN([C@H](C)CO)C(=O)c2cc(/C=C/c3ccccc3)cnc2O[C@H]1CN(C)C(=O)CN(C)C	none (no result: CDK5 inh, PvdQ inh, dFosB activator)
CCCNC(=O)N1CC2(C1)CN(C(=O)CC1CC1)[C@@H](CO)c1c2c2ccc(OC)cc2n1C	none (no result: CDK5 inh, PglD DTNB, PvdQ inh, dFosB activator)
O=[N+]([O-])c1nn(-c2ccc(Cl)cc2)n(O)c1=NCc1ccccc1	PvdQ inh 41
COCCNC(=O)Cc1ccc(Br)cc1	none (no result: SIRT5 inh, FGF22 binding)
CNCCOc1nc(N2CCOCC2)nc(C)c1[N+](=O)[O-]	none
CCCc1nc(Cl)c(C#N)c2c1CCCC2	SIRT5 inh 112 (no result: PglD DTNB)
COc1cccc(NC(=O)N(C)C[C@H]2Oc3cc(-c4ccccc4F)ccc3S(=O)(=O)N([C@@H](C)CO)C[C@@H]2C)c1	none (no result: CDK5 inh, PvdQ inh, dFosB activator)
